IL-1B inflam inh: inflammasome signaling inhibition, IL-1 beta readout. THP-1 LPS/ATP IL-1B secretion, AlphaLISA, 16 h; active compounds read low. activity change, % at 57.5 µM. 4.7% of 360,000 active. AID 743279; in the data active means activity change below about -50%; inconclusive means mostly about -30% to -49%
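Secreted IL-1B measured by AlphaLISA bead assay after 16 h compound exposure of THP-1 cells; compounds (final up to 57.5 uM) added 1 h before LPS (250 ng/mL) and ATP (1.25 mM) stimulation; lower signal means less secretion.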
HT1080 IDH1KD tx: toxicity to HT-1080 IDH1 knockdown cells (counter line); HT-1080 IDH1 knockdown viability, ATP luminescence, 48 h; Potency, µM (highest dose often 46.1 µM), inactives show at the top dose activity, negative = toxicity, usual class: cytotoxic; 2% of 360,000 active; AID 686971;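 further: potency means the concentration at half of the fitted maximal effect; 0% = DMSO wells and -100% = cell-free medium wells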
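After a 2 h attachment period, IDH1KD HT-1080 cells took pin-transferred compound for 48 h at 37 °C; ATP-based luminescence after 10 min room-temperature reagent incubation reported viability.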
ELG1 repair inh: ELG1-dependent DNA repair inhibition | HEK293T ELG1-luciferase reporter, luminescence, 16 h; DNA damage induced by 5-fluorouridine | Potency, µM (highest dose often 46.1 µM), inactives show at the highest dose activity change, negative = inhibition, hits mostly inhibitors | AID 504467 | 2.3% of 330,000 active; further: potency means the concentration at half of the fitted maximal effect; nearly all actives have a fitted effect of over 55% in size
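5-Fluorouridine DNA damage + compound/DMSO, 2,000 cells/well, 16 h, 37 °C/5% CO2. ONE-Glo, 30 min RT, luminescence. Readout = decrease in reporter signal.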
DT40 TDP1 CPT: DT40-hTDP1 cell growth loss with CPT | chicken DT40 Tdp1-/-;hTDP1 cells + 20 nM CPT, ATP luminescence, 48 h | Potency, µM (highest dose often 46.2 µM), without a hit: at the top dose activity change, negative = growth inhibition, most hits filed as inhibitors | 12% of 420,000 active; further: potency means the concentration at half of the fitted maximal effect; nearly all actives have a fitted effect of over 55% in size
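Chicken DT40 Tdp1-/- cells stably complemented with human TDP1 were seeded at 400 cells/well in medium containing 20 nM camptothecin, exposed to pin-transferred compounds, and grown at 37 °C for at least 48 hr. Viability was read as ATP luminescence.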
HT1080-NT tox: kills 2HG-producing HT-1080-NT fibrosarcoma cells; HT-1080-NT fibrosarcoma viability, CellTiter-Glo ATP luminescence, 48 h; 1.6% of 360,000 active; Potency, µM (series often up to 46.1 µM), inactives show top-dose activity, negative = less viability, hits mostly cytotoxic;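 further: NT is the 2HG producing partner of a matched IDH1 knockdown line; potency means the concentration at half of the fitted maximal effect; 0% = DMSO-treated cells and -100% = media-only wells without cells; nearly all actives have a fitted effect of over 55% in size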
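Viability by CellTiter-Glo luminescence after 48 h compound exposure at 37C of HT-1080-NT cells (750/well, RPMI, 5% FBS). % activity scaled between DMSO wells and medium-only wells, then curve-fitted and categorized by curve class.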
DT40 TDP1 no CPT: qHTS for Inhibitors of human tyrosyl-DNA phosphodiesterase 1 (TDP1): qHTS in cells in absence of CPT; DT40 Tdp1-/- hTDP1 cells, no CPT, ATP luminescence, 48 h; Potency, µM (top dose mostly 46.2 µM), inactives show top-dose activity change, negative = growth inhibition, usual class: inhibitors; 15% of 420,000 active; further: potency means the concentration at half of the fitted maximal effect; nearly all actives have a fitted effect of over 55% in size
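Stably hTDP1-transfected Tdp1-null chicken DT40 cells were treated with library compounds minus camptothecin and grown for at least 48 hr at 37 °C, after which cellular ATP was quantified by luminescence.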
Active calls of the source: *; ? = inconclusive; · = no result shown; ! = repeats disagree. An excerpt weighted towards active compounds, which were near 19% of everything screened. Unless noted, the call rests on the fitted dose curve; in most records, active means well fitted curve in the direction sought with a large enough effect; inconclusive means small, poorly fitted or top-dose-only effect, or another doubt; inactive means no such curve, though single readings can be large; an effect the other way counts as inactive or inconclusive. Unless noted, on the % scale 0 is the no-effect control and ±100 the full control effect.

SMILES	IL-1B inflam inh	HT1080 IDH1KD tx	ELG1 repair inh	DT40 TDP1 CPT	HT1080-NT tox	DT40 TDP1 no CPT
O=C(c1ccc(CSc2ccc(Cl)cc2)o1)N1CCOCC1	-26	1%	·	?	9%	?
Cc1ccc2nc3n(c(=O)c2c1)-c1cc2ccccc2cc1C(=O)NC3Cc1ccccc1 (centres undefined)	8	15µM*	·	23µM*	?	16µM*
C=CCn1c(=N)n(CC(O)COc2ccccc2OC)c2ccccc21 (centres undefined)	?	-19%	?	?	-23%	?
O=C(CCNS(=O)(=O)c1ccccc1)N1CCN(c2ccccc2F)CC1	5	8%	-1%	-26%	5%	?
Cc1cccc2sc(N(CCN(C)C)C(=O)c3cc(Cl)sc3Cl)nc12	-29	1%	-13%	?	9%	?
Cc1ccc(-c2csc3ncnc(-n4nc(C)cc4N)c23)cc1	-1	-5%	-4%	-5%	3%	-3%
O=C(COC(=O)c1ccc(O)cc1O)Nc1ccc2c(c1)OCCO2	-6	0%	?	9.2µM*	14%	9.2µM*
COc1ccc(NC(=O)CN(C)S(=O)(=O)c2ccc3[nH]c4c(c3c2)CCCC4)cc1Cl	·	·	·	23µM*	·	?
CC1(C(=O)NS(=O)(=O)c2ccc(C#N)cc2)CCN1C(=O)c1cccc2ccccc12 (centres undefined)	36	19%	·	5%	9%	-3%
COc1cc(OC)c(OC)cc1/C=N/NC(=S)NCC1CCCO1 (centres undefined)	-8	?	18µM*	7.3µM*	?	?
FC(F)(F)c1ccc(C2[C@H]3CN(Cc4cccnc4)[C@H](c4ccccc4)C34CC2(c2ccccc2)C4)cc1 (some centres undefined)	9	?	22%	18µM*	-9%	?
Cc1cccc(Cn2c(NCC(C)O)nc3c2c(=O)n(C)c(=O)n3C)c1 (centres undefined)	-11	-12%	15µM*	12µM*	-6%	10µM*
CN(C(=O)COC(=O)c1ccc(C(C)(C)C)cc1)C1CCS(=O)(=O)C1 (centres undefined)	2	2%	2%	-1%	4%	-3%
O=C(Nc1ccc2nn(-c3ccccc3)nc2c1)c1ccc2c(c1)OCCO2	-7	-30%	?	?	-25%	7.3µM*
CC(C)CN(C(=O)Cn1c(Cl)nc2c1c(=O)n(C)c(=O)n2C)C1CCS(=O)(=O)C1 (centres undefined)	2	2%	15%	1%	5%	5%
COc1ccc(-c2csc(NC(C)c3nc4cc(Cl)c(Cl)cc4n3CCCO)n2)cc1 (centres undefined)	-26	?	·	?	?	15µM*
CCOc1ccc(-c2c(=O)n(O)c3ccccc3[n+]2[O-])cc1	-1	2%	?	?	-2%	13µM*
Clc1ccc(C2=Nn3c(nnc3-c3cc(-c4ccccc4)n[nH]3)SC2)cc1	9	?	?	?	-5%	18µM*
CCCCOc1ccc(C(=O)NCC2(c3ccccc3)CCOCC2)cc1	-14	0%	-12%	21µM*	-5%	?
CCn1c(SCC(=O)c2c(N)n(C3CC3)c(=O)[nH]c2=O)nnc1-c1ccoc1C	10	12%	5%	-2%	2%	12%
O=C(CSCc1cnn(-c2ccccc2)c1-n1cccc1)Nc1ccc(F)cc1F	·	·	·	?	·	18µM*
Cc1ccc(NC(=O)Cc2coc3ccc(C(C)C)cc23)cc1Cl	·	·	·	?	·	29µM*
Cc1cccc(NC(=S)NC(C)(C)CC(C)(C)C)c1	-23	-17%	?	-1%	-20%	18µM*
